# What was measured:
# Assay in all cases: DAPPL (digital affinity profiling via proximity ligation, sequencing); 10 mM Tris-HCl pH 7.5, 50 mM NaCl, 1 mM DTT, 4% glycerol, room temperature, 30 min; GST-TFs on glutathione beads, 16-mer random dsDNA library, 0.1% formaldehyde crosslink after washing; high values mean tight binding
# [1] = molecular target: T1, FEV (Homo sapiens, UniProt Q99581 1-238); details: protein: recombinant; tags: N-terminal GST; dsDNA, one strand shown
# T1 sequence: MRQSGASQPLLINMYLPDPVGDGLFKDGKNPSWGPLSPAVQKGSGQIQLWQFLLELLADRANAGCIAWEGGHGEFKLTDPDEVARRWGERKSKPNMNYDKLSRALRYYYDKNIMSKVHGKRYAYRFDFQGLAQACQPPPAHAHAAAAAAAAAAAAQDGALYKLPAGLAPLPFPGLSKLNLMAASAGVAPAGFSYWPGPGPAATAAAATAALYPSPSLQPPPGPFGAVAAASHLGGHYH
# Summary of the method: (§1)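 The binding signal reported is, for every hexamer, its read frequency for a factor over its read frequency for the tag-only sample. Reads came from pools of yeast-expressed, GST-fused human transcription factors on glutathione beads, barcoded with DNA and mixed with that sample, which were incubated with 200 nmole of a random double-stranded 16-mer DNA library in Tris/NaCl/DTT/glycerol buffer at room temperature for 30 min. After washing, the pools were crosslinked with 0.1% formaldehyde, proximity-ligated with BsaI/T4 ligase for 1 h at 37 °C, PCR-amplified and sequenced on an Illumina NextSeq500.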
# [2] = molecular target: ETV5 (Homo sapiens, UniProt P41161 1-510); details: protein: recombinant; tags: N-terminal GST; dsDNA, one strand shown
# Summary of the method: as §1
# [3] = molecular target: HSF1 (Homo sapiens, UniProt Q00613 1-529); details: protein: recombinant; tags: N-terminal GST; chain copies: 3; dsDNA, one strand shown
# Summary of the method: as §1
# [4] = molecular target: T2, SPIC (Homo sapiens, UniProt Q8N5J4 1-248); details: protein: recombinant; tags: N-terminal GST; dsDNA, one strand shown
# T2 sequence: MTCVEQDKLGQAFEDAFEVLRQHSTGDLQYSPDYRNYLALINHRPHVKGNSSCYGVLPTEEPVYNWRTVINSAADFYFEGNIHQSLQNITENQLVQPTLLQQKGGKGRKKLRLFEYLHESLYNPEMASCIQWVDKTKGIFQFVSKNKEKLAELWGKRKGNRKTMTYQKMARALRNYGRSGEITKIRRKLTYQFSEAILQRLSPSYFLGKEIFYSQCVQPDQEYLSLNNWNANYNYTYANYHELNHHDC
# Summary of the method: as §1
# [5] = molecular target: ELF4 (Homo sapiens, UniProt Q99607 1-663); details: protein: recombinant; tags: N-terminal GST; dsDNA, one strand shown
# Summary of the method: as §1
# [6] = molecular target: T3, ELK4 (Homo sapiens, UniProt P28324-2 1-405); details: protein: recombinant; tags: N-terminal GST; dsDNA, one strand shown
# T3 sequence: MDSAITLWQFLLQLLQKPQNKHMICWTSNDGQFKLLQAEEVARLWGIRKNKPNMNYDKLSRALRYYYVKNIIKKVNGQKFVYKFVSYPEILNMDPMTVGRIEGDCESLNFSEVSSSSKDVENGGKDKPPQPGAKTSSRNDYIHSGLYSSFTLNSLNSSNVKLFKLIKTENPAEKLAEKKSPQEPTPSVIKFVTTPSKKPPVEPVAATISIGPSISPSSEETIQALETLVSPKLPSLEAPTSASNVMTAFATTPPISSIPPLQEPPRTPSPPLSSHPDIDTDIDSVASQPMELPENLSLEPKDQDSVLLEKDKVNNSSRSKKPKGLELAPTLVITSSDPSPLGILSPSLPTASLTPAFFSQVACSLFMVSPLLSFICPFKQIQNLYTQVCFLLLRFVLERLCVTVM
# Summary of the method: as §1
# [7] = molecular target: T4, ETV2 (Homo sapiens, UniProt O00321 1-342); details: protein: recombinant; tags: N-terminal GST; dsDNA, one strand shown
# T4 sequence: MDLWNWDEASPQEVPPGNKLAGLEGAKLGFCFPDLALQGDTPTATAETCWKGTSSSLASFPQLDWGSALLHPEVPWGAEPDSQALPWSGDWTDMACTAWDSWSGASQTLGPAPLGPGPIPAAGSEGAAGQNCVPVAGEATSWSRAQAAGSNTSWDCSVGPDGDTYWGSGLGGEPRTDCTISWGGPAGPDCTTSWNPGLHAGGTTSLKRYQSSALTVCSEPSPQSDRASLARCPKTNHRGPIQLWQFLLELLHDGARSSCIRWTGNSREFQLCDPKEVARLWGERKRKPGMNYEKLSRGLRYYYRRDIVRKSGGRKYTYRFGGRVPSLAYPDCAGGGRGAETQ
# Summary of the method: as §1
# [8] = molecular target: T5, ELF3 (Homo sapiens, UniProt P78545 1-371); details: protein: recombinant; tags: N-terminal GST; dsDNA, one strand shown
# T5 sequence: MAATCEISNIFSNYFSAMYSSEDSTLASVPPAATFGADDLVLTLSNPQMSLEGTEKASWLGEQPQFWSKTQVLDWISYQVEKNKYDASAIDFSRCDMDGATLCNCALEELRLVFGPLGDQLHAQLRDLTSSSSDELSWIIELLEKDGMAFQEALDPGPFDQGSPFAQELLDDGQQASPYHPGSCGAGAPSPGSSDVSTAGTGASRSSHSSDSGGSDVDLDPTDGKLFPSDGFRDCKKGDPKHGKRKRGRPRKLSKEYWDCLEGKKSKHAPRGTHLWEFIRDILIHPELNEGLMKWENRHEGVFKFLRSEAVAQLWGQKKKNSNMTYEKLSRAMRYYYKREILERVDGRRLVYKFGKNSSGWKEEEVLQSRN
# Summary of the method: as §1
# [9] = molecular target: CRX (Homo sapiens, UniProt O43186 1-299); details: protein: recombinant; tags: N-terminal GST; dsDNA, one strand shown
# Summary of the method: as §1
# [10] = molecular target: ETV1 (Homo sapiens, UniProt P50549 1-477); details: protein: recombinant; tags: N-terminal GST; dsDNA, one strand shown
# Summary of the method: as §1
# [11] = molecular target: T6, ERF (Homo sapiens, UniProt P50548 1-548); details: protein: recombinant; tags: N-terminal GST; dsDNA, one strand shown
# T6 sequence: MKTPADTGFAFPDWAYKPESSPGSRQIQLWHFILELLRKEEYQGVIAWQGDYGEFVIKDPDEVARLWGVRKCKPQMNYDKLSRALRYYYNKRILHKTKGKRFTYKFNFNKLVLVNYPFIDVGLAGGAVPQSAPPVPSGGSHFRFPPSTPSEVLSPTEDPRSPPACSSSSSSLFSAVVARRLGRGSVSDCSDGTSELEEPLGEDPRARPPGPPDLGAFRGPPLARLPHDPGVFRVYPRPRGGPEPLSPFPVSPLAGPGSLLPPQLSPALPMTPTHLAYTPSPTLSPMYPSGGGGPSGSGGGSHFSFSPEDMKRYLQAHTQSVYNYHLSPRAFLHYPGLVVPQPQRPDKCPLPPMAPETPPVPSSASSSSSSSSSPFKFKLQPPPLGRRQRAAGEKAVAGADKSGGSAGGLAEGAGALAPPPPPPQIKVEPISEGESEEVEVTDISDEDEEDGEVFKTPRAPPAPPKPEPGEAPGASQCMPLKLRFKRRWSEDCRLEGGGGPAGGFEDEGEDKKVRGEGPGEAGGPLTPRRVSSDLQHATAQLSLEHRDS
# Summary of the method: as §1
# [12] = molecular target: T7, ETV3L (Homo sapiens, UniProt Q6ZN32 1-361); details: protein: recombinant; tags: N-terminal GST; dsDNA, one strand shown
# T7 sequence: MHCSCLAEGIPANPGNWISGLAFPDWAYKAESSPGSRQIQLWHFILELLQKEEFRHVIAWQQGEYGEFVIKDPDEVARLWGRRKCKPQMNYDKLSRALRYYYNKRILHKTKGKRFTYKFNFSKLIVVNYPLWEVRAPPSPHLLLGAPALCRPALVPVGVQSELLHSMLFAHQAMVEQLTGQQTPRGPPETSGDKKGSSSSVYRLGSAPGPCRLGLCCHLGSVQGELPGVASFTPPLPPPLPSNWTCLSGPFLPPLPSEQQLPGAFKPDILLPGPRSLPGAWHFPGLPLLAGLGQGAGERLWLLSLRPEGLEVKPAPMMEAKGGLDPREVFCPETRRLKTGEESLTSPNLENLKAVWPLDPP
# Summary of the method: as §1
# [13] = molecular target: T8, ETS2 (Homo sapiens, UniProt P15036 1-469); details: protein: recombinant; tags: N-terminal GST; dsDNA, one strand shown
# T8 sequence: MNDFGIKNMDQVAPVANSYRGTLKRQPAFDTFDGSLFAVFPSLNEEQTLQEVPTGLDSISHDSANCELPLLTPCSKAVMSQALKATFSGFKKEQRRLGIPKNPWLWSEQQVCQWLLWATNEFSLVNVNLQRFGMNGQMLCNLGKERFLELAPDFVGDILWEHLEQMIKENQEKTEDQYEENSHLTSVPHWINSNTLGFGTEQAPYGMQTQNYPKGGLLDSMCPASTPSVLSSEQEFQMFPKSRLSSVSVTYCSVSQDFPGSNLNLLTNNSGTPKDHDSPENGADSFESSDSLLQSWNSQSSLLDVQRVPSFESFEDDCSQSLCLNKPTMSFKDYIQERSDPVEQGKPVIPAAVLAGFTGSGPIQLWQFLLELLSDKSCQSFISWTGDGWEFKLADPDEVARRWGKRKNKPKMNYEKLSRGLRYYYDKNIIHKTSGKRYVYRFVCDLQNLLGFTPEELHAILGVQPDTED
# Summary of the method: as §1
# [14] = molecular target: T9, SPDEF (Homo sapiens, UniProt O95238 1-335); details: protein: recombinant; tags: N-terminal GST; dsDNA, one strand shown
# T9 sequence: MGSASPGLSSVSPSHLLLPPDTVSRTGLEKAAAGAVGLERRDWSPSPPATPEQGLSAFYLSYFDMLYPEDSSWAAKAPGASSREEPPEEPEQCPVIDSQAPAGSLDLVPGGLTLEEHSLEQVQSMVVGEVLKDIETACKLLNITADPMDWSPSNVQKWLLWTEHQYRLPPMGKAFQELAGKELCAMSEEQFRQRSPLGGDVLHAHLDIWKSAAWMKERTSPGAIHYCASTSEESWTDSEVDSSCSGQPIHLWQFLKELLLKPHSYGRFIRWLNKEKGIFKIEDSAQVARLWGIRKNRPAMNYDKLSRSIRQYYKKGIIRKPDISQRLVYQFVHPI
# Summary of the method: as §1
# [15] = molecular target: T10, ETV7 (Homo sapiens, UniProt Q9Y603 1-341); details: protein: recombinant; tags: N-terminal GST; dsDNA, one strand shown
# T10 sequence: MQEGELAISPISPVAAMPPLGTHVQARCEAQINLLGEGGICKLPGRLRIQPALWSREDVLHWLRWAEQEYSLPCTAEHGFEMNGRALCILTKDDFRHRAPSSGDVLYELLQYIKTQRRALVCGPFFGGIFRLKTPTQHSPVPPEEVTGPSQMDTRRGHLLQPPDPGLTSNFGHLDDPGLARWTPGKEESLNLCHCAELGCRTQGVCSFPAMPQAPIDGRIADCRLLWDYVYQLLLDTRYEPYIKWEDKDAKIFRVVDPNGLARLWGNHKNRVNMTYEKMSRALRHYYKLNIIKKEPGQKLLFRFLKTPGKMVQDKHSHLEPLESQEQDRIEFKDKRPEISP
# Summary of the method: as §1
# [16] = molecular target: T11, ELF5 (Homo sapiens, UniProt Q9UKW6-2 1-255); details: protein: recombinant; tags: N-terminal GST; dsDNA, one strand shown
# T11 sequence: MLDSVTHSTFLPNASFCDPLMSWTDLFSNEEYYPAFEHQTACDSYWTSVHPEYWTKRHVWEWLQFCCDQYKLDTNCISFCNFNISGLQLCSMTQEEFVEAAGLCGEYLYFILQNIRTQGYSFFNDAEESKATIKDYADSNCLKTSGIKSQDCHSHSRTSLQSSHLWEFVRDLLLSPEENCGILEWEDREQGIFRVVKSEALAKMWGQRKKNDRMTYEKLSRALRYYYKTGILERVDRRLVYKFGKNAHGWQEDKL
# Summary of the method: as §1
# [17] = molecular target: T12, ETV3 (Homo sapiens, UniProt P41162-2 1-143); details: protein: recombinant; tags: N-terminal GST; dsDNA, one strand shown
# T12 sequence: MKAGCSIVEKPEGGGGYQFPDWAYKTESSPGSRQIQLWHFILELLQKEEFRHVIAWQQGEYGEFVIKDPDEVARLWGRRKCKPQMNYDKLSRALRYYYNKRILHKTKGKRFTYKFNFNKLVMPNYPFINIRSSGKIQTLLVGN
# Summary of the method: as §1
# [18] = molecular target: ETV6 (Homo sapiens, UniProt P41212 1-452); details: protein: recombinant; tags: N-terminal GST; dsDNA, one strand shown
# Summary of the method: as §1
# Sequence of CRX (O43186 whole entry): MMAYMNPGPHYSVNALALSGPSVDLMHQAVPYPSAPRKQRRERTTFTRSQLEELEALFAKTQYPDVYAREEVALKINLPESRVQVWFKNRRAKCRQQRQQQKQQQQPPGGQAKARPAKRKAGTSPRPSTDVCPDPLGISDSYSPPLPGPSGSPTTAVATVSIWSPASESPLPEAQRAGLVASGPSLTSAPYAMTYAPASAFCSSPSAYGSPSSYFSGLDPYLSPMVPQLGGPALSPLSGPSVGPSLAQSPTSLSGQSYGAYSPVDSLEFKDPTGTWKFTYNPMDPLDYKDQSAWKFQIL
# Sequence of ETV1 (P50549 whole entry): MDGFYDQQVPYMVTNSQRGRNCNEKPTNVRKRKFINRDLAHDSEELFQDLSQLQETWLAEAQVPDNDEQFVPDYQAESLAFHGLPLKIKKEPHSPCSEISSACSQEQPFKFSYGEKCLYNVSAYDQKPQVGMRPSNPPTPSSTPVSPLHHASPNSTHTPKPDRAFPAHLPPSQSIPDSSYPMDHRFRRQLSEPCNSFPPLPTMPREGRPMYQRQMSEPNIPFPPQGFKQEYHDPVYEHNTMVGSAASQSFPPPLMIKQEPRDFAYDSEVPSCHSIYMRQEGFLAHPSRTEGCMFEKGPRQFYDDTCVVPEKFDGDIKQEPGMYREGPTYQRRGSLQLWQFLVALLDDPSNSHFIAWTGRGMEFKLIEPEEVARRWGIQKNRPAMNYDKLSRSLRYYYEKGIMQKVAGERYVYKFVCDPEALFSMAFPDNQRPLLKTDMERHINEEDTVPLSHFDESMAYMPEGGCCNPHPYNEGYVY
# Sequence of ETV5 (P41161 whole entry): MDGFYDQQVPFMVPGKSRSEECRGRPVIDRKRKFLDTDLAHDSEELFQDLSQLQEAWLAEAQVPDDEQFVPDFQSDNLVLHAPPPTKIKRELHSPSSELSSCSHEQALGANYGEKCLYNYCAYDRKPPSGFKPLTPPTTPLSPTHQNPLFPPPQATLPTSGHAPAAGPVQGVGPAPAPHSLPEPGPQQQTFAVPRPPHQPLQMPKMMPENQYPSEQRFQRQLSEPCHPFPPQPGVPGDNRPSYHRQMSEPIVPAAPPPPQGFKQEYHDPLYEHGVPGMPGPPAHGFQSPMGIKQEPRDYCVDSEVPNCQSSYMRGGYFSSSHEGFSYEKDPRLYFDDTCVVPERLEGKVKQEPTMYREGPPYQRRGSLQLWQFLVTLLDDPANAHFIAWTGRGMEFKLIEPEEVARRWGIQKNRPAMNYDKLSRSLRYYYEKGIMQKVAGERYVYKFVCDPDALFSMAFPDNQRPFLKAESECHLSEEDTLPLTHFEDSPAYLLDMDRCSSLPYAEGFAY
# Sequence of HSF1 (Q00613 whole entry): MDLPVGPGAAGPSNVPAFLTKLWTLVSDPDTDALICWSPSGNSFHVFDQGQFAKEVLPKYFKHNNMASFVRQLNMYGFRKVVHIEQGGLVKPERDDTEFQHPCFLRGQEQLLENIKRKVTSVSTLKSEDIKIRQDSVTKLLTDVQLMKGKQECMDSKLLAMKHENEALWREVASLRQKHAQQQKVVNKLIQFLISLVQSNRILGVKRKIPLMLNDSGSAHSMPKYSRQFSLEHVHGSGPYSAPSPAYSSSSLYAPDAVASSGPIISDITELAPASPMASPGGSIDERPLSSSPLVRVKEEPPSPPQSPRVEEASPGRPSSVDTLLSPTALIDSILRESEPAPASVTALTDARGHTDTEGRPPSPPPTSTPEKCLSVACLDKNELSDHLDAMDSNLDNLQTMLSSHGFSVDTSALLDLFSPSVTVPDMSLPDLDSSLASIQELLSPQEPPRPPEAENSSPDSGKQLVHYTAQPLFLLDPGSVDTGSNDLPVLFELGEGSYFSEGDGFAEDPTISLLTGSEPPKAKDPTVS
# Sequence of ELF4 (Q99607 whole entry): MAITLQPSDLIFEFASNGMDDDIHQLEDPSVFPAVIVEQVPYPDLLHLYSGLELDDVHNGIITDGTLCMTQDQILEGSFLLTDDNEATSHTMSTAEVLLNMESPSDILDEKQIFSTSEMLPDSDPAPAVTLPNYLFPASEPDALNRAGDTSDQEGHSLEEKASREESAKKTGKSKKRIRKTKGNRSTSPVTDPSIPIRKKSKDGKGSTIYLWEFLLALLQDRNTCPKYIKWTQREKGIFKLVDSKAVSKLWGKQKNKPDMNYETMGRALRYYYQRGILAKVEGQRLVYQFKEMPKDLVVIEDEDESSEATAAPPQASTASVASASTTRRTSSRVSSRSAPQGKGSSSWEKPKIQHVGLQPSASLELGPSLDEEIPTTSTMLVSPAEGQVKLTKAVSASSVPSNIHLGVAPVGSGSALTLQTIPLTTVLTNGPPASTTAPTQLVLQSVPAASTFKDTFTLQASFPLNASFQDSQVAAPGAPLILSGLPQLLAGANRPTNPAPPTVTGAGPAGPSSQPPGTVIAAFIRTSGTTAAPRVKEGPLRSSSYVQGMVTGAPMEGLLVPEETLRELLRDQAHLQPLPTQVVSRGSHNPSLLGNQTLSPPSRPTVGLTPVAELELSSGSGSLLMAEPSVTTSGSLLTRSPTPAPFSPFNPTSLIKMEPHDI
# Sequence of ETV6 (P41212 whole entry): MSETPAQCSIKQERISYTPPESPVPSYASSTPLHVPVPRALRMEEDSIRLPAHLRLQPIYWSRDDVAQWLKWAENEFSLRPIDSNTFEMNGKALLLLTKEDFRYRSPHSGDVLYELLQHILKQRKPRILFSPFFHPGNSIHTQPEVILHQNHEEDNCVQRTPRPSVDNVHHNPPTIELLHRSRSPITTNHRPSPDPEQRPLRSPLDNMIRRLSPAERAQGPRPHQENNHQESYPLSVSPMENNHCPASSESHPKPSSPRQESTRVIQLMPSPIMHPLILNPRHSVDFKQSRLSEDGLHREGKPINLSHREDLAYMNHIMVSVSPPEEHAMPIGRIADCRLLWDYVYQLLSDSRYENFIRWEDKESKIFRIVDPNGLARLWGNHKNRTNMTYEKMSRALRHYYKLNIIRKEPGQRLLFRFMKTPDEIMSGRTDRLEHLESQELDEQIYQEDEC
sequence,measurement,setting,value
GCCTCT,binding signal,[1],"1.39 fold enrichment (6-mer frequency, TF over GST control)"
same,binding signal,[2],"1.39 fold enrichment (6-mer frequency, TF over GST control)"
same,binding signal,[3],"1.25 fold enrichment (6-mer frequency, TF over GST control)"
same,binding signal,[4],"1.21 fold enrichment (6-mer frequency, TF over GST control)"
same,binding signal,[5],"1.42 fold enrichment (6-mer frequency, TF over GST control)"
same,binding signal,[6],"1.28 fold enrichment (6-mer frequency, TF over GST control)"
same,binding signal,[7],"1.45 fold enrichment (6-mer frequency, TF over GST control)"
same,binding signal,[8],"1.28 fold enrichment (6-mer frequency, TF over GST control)"
same,binding signal,[9],"1.28 fold enrichment (6-mer frequency, TF over GST control)"
same,binding signal,[10],"1.32 fold enrichment (6-mer frequency, TF over GST control)"
same,binding signal,[11],"1.25 fold enrichment (6-mer frequency, TF over GST control)"
same,binding signal,[12],"1.32 fold enrichment (6-mer frequency, TF over GST control)"
same,binding signal,[13],"1.25 fold enrichment (6-mer frequency, TF over GST control)"
same,binding signal,[14],"1.3 fold enrichment (6-mer frequency, TF over GST control)"
same,binding signal,[15],"1.35 fold enrichment (6-mer frequency, TF over GST control)"
same,binding signal,[16],"1.27 fold enrichment (6-mer frequency, TF over GST control)"
same,binding signal,[17],"1.34 fold enrichment (6-mer frequency, TF over GST control)"
same,binding signal,[18],"1.35 fold enrichment (6-mer frequency, TF over GST control)"
